Data published in PubChem BioAssay (Tox21).
Several values for one entry are separate records, joined by “and”; a condition that tells them apart may be missing. Equal values may be shown once. Records with an inconclusive call do not appear. Entries that show only a call come without a potency. Activity calls are given as the source filed them. The call rests on the fitted dose curve; in most records, active means well fitted curve in the direction sought with a large enough effect in the repeat runs; inconclusive means weak or mixed curves; inactive means no such curve, though single readings can be large; an effect the other way counts as inactive or inconclusive.

Assays:
[1] = biological target: Cytochrome P450 2D6 (Homo sapiens) (UniProt P10635); assay: Cytochrome P450 Family 2 Subfamily D Member 6 (CYP2D6) small molecule antagonists: luciferase reporter qHTS assay (AID 1671196); further: nearly all actives have a fitted effect of over 50% in size
Chain of Cytochrome P450 2D6 (Homo sapiens) (P10635 whole entry, looked up): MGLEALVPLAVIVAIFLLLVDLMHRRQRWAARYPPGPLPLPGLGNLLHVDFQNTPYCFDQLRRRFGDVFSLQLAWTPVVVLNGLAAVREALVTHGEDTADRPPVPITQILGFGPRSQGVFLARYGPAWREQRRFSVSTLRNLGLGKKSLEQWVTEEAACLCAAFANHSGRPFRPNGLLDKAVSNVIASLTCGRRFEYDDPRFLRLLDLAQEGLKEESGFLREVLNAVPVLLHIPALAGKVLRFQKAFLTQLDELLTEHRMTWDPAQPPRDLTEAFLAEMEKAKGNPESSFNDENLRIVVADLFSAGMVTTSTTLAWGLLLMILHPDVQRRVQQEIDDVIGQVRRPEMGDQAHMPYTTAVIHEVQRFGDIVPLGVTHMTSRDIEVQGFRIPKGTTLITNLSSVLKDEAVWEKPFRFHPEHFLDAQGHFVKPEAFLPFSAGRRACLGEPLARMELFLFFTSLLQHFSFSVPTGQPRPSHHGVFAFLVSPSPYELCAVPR
In short: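 Chemicals tested for interference with CYP2D6 activity; proluciferin substrate, NADPH regeneration, 1 h at room temperature, luminescent detection.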

[2] = biological target: Cytochrome P450 2C19 (Homo sapiens) (UniProt P33261); assay: Cytochrome P450 Family 2 Subfamily C Member 19 (CYP2C19) small molecule antagonists: luciferase reporter qHTS assay (AID 1671197); further: nearly all actives have a fitted effect of over 65% in size
Chain of Cytochrome P450 2C19 (Homo sapiens) (P33261 whole entry, looked up): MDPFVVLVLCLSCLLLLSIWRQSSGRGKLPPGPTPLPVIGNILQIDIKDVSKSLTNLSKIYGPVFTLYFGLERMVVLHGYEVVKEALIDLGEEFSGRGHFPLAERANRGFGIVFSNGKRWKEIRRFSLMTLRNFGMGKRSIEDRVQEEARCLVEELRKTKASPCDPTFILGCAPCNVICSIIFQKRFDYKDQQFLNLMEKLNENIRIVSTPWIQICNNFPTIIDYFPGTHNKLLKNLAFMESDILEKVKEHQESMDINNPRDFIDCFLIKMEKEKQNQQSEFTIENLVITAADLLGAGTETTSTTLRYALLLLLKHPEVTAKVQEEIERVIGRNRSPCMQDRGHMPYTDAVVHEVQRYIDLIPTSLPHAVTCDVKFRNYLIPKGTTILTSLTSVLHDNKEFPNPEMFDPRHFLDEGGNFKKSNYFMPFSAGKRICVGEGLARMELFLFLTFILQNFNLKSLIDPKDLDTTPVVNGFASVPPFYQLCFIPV
In short: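 Light output is proportional to CYP2C19 activity: proluciferin substrate is converted to luciferin, then detected by a luciferin detection reagent that also stops the 1 h, 37C NADPH-driven reaction. Ketoconazole serves as positive control.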

[3] = biological target: Cytochrome P450 2C9 (Homo sapiens) (UniProt P11712); assay: Cytochrome P450 Family 2 Subfamily C Member 9 (CYP2C9) small molecule antagonists: luciferase reporter qHTS assay (AID 1671198); further: nearly all actives have a fitted effect of over 50% in size
Chain of Cytochrome P450 2C9 (Homo sapiens) (P11712 whole entry, looked up): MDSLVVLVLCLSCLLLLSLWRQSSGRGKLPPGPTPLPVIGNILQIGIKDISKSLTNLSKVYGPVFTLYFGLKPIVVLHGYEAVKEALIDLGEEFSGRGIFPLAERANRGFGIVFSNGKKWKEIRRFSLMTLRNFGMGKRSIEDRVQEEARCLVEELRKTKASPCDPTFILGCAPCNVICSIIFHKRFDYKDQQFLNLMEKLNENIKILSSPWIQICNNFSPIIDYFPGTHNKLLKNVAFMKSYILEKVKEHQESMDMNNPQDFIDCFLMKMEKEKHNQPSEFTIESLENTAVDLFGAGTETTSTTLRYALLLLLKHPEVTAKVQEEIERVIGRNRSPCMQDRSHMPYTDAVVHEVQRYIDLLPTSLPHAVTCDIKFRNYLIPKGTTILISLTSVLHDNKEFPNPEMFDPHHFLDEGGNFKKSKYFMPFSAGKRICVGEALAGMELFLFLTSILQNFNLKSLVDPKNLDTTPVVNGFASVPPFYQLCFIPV
In short: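 Enzyme-substrate mix preincubated with compound 10 min at room temperature; reaction started with NADPH regeneration solution, 1 h 37C. Luminescent luciferin product read after 20 min detection reagent.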

[4] = biological target: Voltage-gated inwardly rectifying potassium channel KCNH2 (Homo sapiens) (UniProt Q12809); assay: Human Ether-a-go-go-Related Gene (hERG) channel small molecule antagonists: fluorescence cell-based qHTS assay (AID 1671200); further: nearly all actives have a fitted effect of over 50% in size
Chain of Voltage-gated inwardly rectifying potassium channel KCNH2 (Homo sapiens) (Q12809 whole entry, looked up): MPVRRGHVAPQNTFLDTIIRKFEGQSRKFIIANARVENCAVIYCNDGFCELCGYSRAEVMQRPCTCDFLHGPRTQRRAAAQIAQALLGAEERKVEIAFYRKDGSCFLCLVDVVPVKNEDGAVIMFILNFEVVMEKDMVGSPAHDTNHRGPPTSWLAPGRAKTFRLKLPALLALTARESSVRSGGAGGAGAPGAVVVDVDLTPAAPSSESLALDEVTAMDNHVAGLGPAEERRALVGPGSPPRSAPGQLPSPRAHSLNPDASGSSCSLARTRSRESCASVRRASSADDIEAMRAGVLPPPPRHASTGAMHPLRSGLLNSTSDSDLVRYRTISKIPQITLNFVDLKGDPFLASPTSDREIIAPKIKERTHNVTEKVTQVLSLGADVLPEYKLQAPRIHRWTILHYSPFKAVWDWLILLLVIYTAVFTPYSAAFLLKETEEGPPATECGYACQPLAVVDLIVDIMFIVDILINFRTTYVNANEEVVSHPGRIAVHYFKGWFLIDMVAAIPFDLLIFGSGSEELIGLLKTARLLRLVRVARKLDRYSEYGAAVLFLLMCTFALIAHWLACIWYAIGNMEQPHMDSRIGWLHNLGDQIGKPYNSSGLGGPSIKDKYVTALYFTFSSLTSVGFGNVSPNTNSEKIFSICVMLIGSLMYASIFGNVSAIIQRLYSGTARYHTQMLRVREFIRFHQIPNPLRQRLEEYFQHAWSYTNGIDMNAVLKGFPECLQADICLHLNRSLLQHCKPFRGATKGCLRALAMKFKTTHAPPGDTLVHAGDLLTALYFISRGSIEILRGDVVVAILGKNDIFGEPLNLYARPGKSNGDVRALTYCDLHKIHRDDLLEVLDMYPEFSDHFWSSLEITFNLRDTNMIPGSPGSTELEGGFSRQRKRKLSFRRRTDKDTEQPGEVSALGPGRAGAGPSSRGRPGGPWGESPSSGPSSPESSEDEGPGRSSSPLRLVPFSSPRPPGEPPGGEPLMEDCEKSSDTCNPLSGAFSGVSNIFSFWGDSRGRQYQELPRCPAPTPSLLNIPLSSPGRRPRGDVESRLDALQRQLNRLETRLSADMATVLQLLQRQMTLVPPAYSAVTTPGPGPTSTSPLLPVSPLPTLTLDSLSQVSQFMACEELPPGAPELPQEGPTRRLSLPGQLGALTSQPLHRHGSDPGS
In short: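 Thallium served as the potassium surrogate; its influx into dye-loaded U2OS cells carrying the channel was measured by fluorescence over 2 min.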

[5] = biological target: Cytochrome P450 1A2 (Homo sapiens) (UniProt P05177); assay: Cytochrome P450 Family 1 Subfamily A Member 2 (CYP1A2) small molecule antagonists: luciferase reporter qHTS assay (AID 1671199); further: nearly all actives have a fitted effect of over 50% in size
Chain of Cytochrome P450 1A2 (Homo sapiens) (P05177 whole entry, looked up): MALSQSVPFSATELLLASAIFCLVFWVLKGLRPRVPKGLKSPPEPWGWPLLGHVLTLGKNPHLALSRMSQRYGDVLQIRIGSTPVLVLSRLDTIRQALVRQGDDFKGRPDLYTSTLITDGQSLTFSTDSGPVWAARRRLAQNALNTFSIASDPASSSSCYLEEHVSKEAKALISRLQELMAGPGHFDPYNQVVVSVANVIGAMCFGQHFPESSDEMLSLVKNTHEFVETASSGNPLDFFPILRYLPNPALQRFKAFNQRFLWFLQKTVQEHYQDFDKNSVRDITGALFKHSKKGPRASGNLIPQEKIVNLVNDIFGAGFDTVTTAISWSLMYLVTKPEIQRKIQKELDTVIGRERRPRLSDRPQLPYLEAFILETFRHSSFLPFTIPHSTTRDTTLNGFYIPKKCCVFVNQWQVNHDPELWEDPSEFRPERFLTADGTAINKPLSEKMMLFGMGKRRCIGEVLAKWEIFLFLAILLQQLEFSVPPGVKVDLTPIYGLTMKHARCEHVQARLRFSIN
In short: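 Read-out is luminescence from luciferin detection reagent (20 min) proportional to CYP1A2 activity; compounds in DMSO preincubated 10 min with enzyme and proluciferin substrate, then NADPH regeneration solution, 1 h, room temperature.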

[6] = biological target: Cytochrome P450 3A4 (Homo sapiens) (UniProt P08684); assay: Cytochrome P450 Family 3 Subfamily A Member 4 (CYP3A4) small molecule antagonists: luciferase reporter qHTS assay (AID 1671201); further: nearly all actives have a fitted effect of over 50% in size
Chain of Cytochrome P450 3A4 (Homo sapiens) (P08684 whole entry, looked up): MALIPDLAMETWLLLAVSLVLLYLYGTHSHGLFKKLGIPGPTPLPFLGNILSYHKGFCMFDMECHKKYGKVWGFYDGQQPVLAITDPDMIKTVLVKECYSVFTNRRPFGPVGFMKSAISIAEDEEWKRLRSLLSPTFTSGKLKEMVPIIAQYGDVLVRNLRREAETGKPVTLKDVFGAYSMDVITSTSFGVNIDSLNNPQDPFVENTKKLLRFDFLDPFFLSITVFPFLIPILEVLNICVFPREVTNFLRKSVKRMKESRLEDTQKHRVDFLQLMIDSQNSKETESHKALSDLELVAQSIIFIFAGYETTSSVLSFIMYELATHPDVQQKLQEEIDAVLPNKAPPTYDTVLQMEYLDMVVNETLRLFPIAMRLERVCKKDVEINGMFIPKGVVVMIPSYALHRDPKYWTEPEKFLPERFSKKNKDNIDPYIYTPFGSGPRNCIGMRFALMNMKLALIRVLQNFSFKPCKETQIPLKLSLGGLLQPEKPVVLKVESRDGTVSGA
In short: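 Relative luminescence units after 20 min with luciferin detection reagent served as read-out. Beforehand, CYP3A4 turned over a proluciferin substrate for 1 h at room temperature with NADPH regeneration, following 10 min compound preincubation.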
Potency means the concentration at half of the fitted maximal effect.

Compound | Potency [1] | Potency [2] | Potency [3] | Potency [4] | Potency [5] | Potency [6]
C=CC(=O)[O-].C=CC(=O)[O-].[Zn+2] | 34.8 µM (active) | 27.6 µM (active) | 61.8 µM (active) | inactive | – | –
C/C=C\C/C=C/CCCCCCCCOC(C)=O | 39.9 µM (active) | 15.9 µM (active) | 12.6 µM (active) | – | 31.7 µM (active) | 15.9 µM (active)
CC(CO)CO | inactive | inactive | inactive | inactive | inactive | inactive
Cc1cscn1 | inactive | inactive | inactive | inactive | – | inactive
Nc1ccc(N=Nc2ccccc2)c(N)c1 | 2.2 µM (active) | 24.7 µM (active) | 31 µM (active) | 17 µM (active) | – | 11 µM (active)
O=[N+]([O-])c1cc(C2CCCCC2)c(O)c([N+](=O)[O-])c1 | 31.6 µM (active) | 39.8 µM (active) | 8.91 µM (active) | inactive | – | inactive
COc1cc(Nc2c(C#N)cnc3cc(OCCCN4CCN(C)CC4)c(OC)cc23)c(Cl)cc1Cl | inactive | inactive | inactive | – | inactive | inactive
C[C@]12CC[C@@H]3c4ccc(O)cc4CC[C@H]3[C@@H]1CC[C@@H]2OC(=O)CCC1CCCC1 | inactive | 14.2 µM (active) | 17.8 µM (active) and 17.4 µM (active) | inactive | 17.8 µM (active) | inactive
COc1cc(C(=O)NC2CCN(C)CC2)ccc1Nc1ncc2c(n1)N(C1CCCC1)CC(F)(F)C(=O)N2C | inactive | 51.7 µM (active) | 29.1 µM (active) | inactive | – | –
COc1ccc(OC(=O)N(CC(=O)O)Cc2ccc(OCCc3nc(-c4ccccc4)oc3C)cc2)cc1 | inactive | inactive | 13.8 µM (active) | inactive | 17.4 µM (active) | inactive
Clc1ccc(Nc2nnc(Cc3ccncc3)c3ccccc23)cc1 | 17.4 µM (active) | 2.19 µM (active) | 1.55 µM (active) | inactive | – | –
C[C@@H]1CN(CCCn2c3ccccc3c3ccccc32)C[C@H](C)N1 | 0.389 µM (active) | inactive | inactive | 6.01 µM (active) | – | –
CC(=O)N/N=C/c1ccc([N+](=O)[O-])o1 | inactive | inactive | inactive | inactive | – | inactive
c1ccc2c(c1)CCc1ccccc1N2 | inactive | 8 µM (active) and 8.71 µM (active) | 40.1 µM (active) and 13.8 µM (active) | inactive | – | inactive
CC(=O)Nc1cc(S(=O)(=O)O)cc2cc(S(=O)(=O)O)c(N=Nc3ccccc3)c(O)c12 | 35.6 µM (active) | 39.9 µM (active) | 35.6 µM (active) | inactive | – | –
C=C1CCC2CC1C2(C)C (centres undefined) | inactive | inactive | inactive | inactive | – | inactive
O[C@@H]1CO[C@H]2[C@@H]1OC[C@@H]2O | inactive | inactive | inactive | inactive | inactive | inactive
CCc1ccccc1 | inactive | inactive | inactive | inactive | – | inactive
CCOC(=O)/C=C/C(=O)OCC | inactive | inactive | inactive | inactive | – | inactive
COc1ncnc(NS(=O)(=O)c2ccc(N)cc2)c1OC | inactive | inactive | inactive | inactive | – | inactive
N#[N+]c1ccc2c(S(=O)(=O)[O-])cccc2c1O | 31.7 µM (active) | 20 µM (active) | 39.9 µM (active) | inactive | – | –
O=C1NCCN1CCO | inactive | inactive | inactive | inactive | inactive | inactive
CC(C)=CC(=O)C=C(C)C | inactive | 39.7 µM (active) | inactive | inactive | 28.1 µM (active) | inactive
CC(CN(C)C)C(C)(O)Cc1ccc(Cl)cc1 (centres undefined) | 6.17 µM (active) | inactive | inactive | – | inactive | inactive
O=C(OCC(O)CO)c1ccccc1Nc1ccnc2cc(Cl)ccc12 (centres undefined) | 13.8 µM (active) | 8.71 µM (active) | 15.5 µM (active) | inactive | – | –
Cc1ccc(CO)cc1 | inactive | inactive | inactive | inactive | – | inactive
CCOC(=O)[C@H](CCc1ccccc1)N[C@@H](C)C(=O)N(CC(=O)O)C1Cc2ccccc2C1 | inactive | 6.92 µM (active) | 15.5 µM (active) | inactive | – | –
COc1ccccc1NC(=O)c1cc2ccccc2cc1O | inactive | 11.2 µM (active) | 22.4 µM (active) | inactive | 1.78 µM (active) | 28.3 µM (active)
